“And” between values parts separate entries of the source, which are not always exact repeats. Identical values can stand only once. Hit rate of the full screen: of about 16,000 compounds, about 5,700 (36%) were called active. Not shown: some 24% with an inconclusive outcome. The call rests on the fitted dose curve; in most records, active means well fitted curve in the direction sought with a large enough effect; inconclusive means small, poorly fitted or top-dose-only effect, or effect the other way; inactive means no such curve, though single readings can be large or run the other way. The list shows a part of the results.
On the % scale 0 is the no-effect control and ±100 the full control effect.

Sequence of Cytochrome P450 1A2 (Homo sapiens) (P05177 whole entry, looked up): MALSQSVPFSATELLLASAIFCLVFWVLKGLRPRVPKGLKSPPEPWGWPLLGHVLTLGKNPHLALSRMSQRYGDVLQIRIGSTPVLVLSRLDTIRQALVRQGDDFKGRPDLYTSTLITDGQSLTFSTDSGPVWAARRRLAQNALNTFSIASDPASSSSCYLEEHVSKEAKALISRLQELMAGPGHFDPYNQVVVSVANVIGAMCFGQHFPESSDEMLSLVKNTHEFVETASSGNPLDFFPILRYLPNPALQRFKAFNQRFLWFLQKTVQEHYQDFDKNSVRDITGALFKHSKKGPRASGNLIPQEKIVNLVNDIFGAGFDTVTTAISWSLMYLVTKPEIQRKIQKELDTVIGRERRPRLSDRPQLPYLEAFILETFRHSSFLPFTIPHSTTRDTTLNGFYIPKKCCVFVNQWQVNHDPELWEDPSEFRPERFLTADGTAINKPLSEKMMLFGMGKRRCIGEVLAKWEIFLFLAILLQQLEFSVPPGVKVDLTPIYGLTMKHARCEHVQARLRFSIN

This assay concerns the target Cytochrome P450 1A2 (Homo sapiens) (UniProt P05177). In words: Cytochrome panel assay with activity outcomes. The following applies: recombinant CYP, pro-luciferin dealkylation, luminescence, p450-cyp1a2; series mostly up to 57.1 µM.
The term AC50 denotes the concentration giving half of the maximal activity seen. With `Cc1ccc(NC(=O)CCc2c(C)nc3ncnn3c2C)nc1`, the AC50 entry is “inactive”.
As to `COc1ccc(CCNC(=O)C2CCN(S(=O)(=O)N3CC(C)CC(C)C3)CC2)cc1OC` (configuration not stated), the AC50 result is “inactive”.
Turning to `N=C(N)SCc1nc2ccccc2c(=O)n1-c1ccccc1Cl`, the AC50 is 1260 nM (active).
For the compound `c1cncc(-c2cncnc2-n2ccnc2)c1`, the AC50 was 20000 nM (active).
`O=S(=O)(O)CCCc1cccc2ccccc12`: the activity, negative = inhibition is -16.7% [at 2.29 µM] (inactive).
Turning to `CC(C)CC(=O)N[C@H](C(=O)N[C@H](C(=O)N[C@@H](CC(C)C)[C@H](O)CC(=O)N[C@@H](C)C(=O)N[C@@H](CC(C)C)[C@H](O)CC(=O)O)C(C)C)C(C)C`, the AC50 entry is “inactive”.
In the case of `C#CCCCO/N=C1/C[C@@H](O)[C@@H](O)[C@@H]2[C@@H]3C(=O)N([C@@H](C)c4ccccc4)C(=O)[C@H]3CC[C@H]12`, the activity, negative = inhibition is 0.735% [at 11.4 µM] (inactive).
Turning to `N#Cc1cccc(-c2cncnc2-n2ccnc2)c1`, the AC50 is 15800 nM (active).
Regarding `COc1ccc(C=Nc2c(O)ccc3ccccc23)cc1OC`, the AC50 was 251 nM (active).
In the case of `COc1cccc(-c2cncnc2-n2ccnc2)c1`, the AC50 was 100 nM (active).
Consider `CN1CCCN(S(=O)(=O)c2ccc3c(c2)OCCO3)CC1`, for which the AC50 result is “inactive”.
With `CN(Cc1ccccc1)S(=O)(=O)c1ccc(OCC(=O)N2CCOCC2)cc1`, the AC50 entry is “inactive”.
As for `COc1ccc(S(=O)(=O)N2CCC(C(=O)NCC3CCCO3)CC2)cc1C` (configuration not stated), the AC50 entry is “inactive”.
As for `Cc1cccc(C(=O)NN(C)c2nc(-c3ccccc3)nnc2C(F)(F)F)c1`, the AC50 result is “inactive”.
The same measure, in the same setting: under `O=C1CCC(c2ccccc2)=NN1c1nc2ccccc2s1` stands 398 nM (active); under `COc1ccccc1-c1cncnc1-n1ccnc1`, 12600 nM (active).
As for `CC(=O)CC(=O)[C@@]1(O)CC[C@@H]2[C@@H]3C=C(C)C4=CC(=O)CC[C@@H]4[C@H]3CC[C@]21C`, the activity, negative = inhibition is -6.66% [at 25.6 µM] (inactive).
With `COC(=O)C/C=C\[C@@H](C)[C@@H](/C=N\O[C@@H](C)c1cn([C@H](CO)Cc2ccccc2)nn1)NS(=O)(=O)c1ccc(C)cc1`, the activity, negative = inhibition is -0.854% [at 11.4 µM] (inactive) and -7.61% [at 11.4 µM] (inactive).
For the compound `CCN1C(=O)[C@H]2[C@H]3[C@H](O)[C@H](O)C/C(=N/NC(=O)OCc4ccccc4)[C@H]3CC[C@@H]2C1=O`, the activity, negative = inhibition is -7.29% [at 11.4 µM] (inactive).
On to `CC1(C)C2([N+](=O)[O-])CN3CC1([N+](=O)[O-])CN(C2)C3c1ccccc1` (configuration not stated), for which the AC50 entry was “inactive”.
Still for that read-out and setting: then `CCC(=O)N(Cc1ccco1)c1nc(-c2ccccc2)cs1`, with 1260 nM (active); and `CCn1c(C)cc(/C=C2\NC(=O)N(Cc3ccc(Cl)cc3)C2=O)c1C`, with 355 nM (active).

The record behind these values is PubChem BioAssay AID1851 (National Center for Advancing Translational Sciences (NCATS), 2009).
